Data published in PubChem BioAssay (NCI).
Compounds without any hit were thinned out: in the full panel of roughly 83,000, 20% have a hit.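 Percent growth is the endpoint: 0 to 100 indicates growth inhibition (40 means 60% inhibition), 0 means no net growth, and negative values indicate cell death.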 Values without a mark were called inactive. Activity calls are given as the source filed them. Rule for the calls: active = growth percent below 10; inactive = the rest.

Tested on: MDA-MB-468 breast
Assay: NCI-60 one-dose screen, 48 h (100 = growth as untreated, 0 = no growth, -100 = all killed)
Settings: 10 µM unless noted

Row | SMILES | growth
1 | O=C1c2ccc3c4c5ccc(c24)C(=O)N1CCCOCCCCOCCCNCc1ccc(cc1)CNCCCOCCCCOCCCN(C3=O)C5=O | -81.4% (active)
2 | c1ccc(Cn2cnc3ccc(-c4nc(-c5ccc6c(c5)ncn6C5CCCCC5)cn5ccnc45)cc32)cc1 | -35.7% (active)
3 | CCNC(=O)Oc1ccc(/C(=C(\C)c2ccc(Cl)cc2)c2ccc(OCCN(CC)CC)cc2)cc1 | 67.5%
4 | c1ccc(-c2c(-c3ccccc3)[n+](Cc3ccc4ccccc4c3)c(-c3ccccc3)n2Cc2ccc3ccccc3c2)cc1 | -76.4% (active)
5 | CC1(C)C(=O)/C(=C\c2ccccn2)C[C@]2(C)[C@H]3CC[C@@H]4[C@@H](C(=O)/C=C/c5ccccn5)CC[C@@]4(C)[C@]3(C)CC[C@@H]12 | -50.6% (active)
6 | CN(C)CCCOc1ccc(NC2=C(Cl)C(=O)C(Nc3ccc(OCCCN(C)C)cc3)=C(Cl)C2=O)cc1 | -57.2% (active)
7 | O=C(CN1CCN(c2cc3c(cc2F)c(=O)c(C(=O)N/N=C/c2ccccc2)cn3C2CC2)CC1)N/N=C\c1ccccc1 | 85.4%
8 | C/C(=N\OC(=O)Nc1cccc(Cl)c1)c1ccccc1 | 75.1%
9 | O=C(CCNCc1ccccc1)c1ccccc1 | 98.2%
10 | CNC(=O)c1cc(Oc2ccc3nc(NC(=O)Nc4ccc(Cl)c(C(F)(F)F)c4)sc3c2)ccn1 | -5.09% (active)
11 | Nc1nc(N)c2cc(CNc3ccc(C(=O)NC(CC(=O)O)C(=O)O)cc3)ccc2n1 (configuration not stated) | 61.4%
12 | O=C1/C(=C/c2ccc(Cl)cc2Cl)CN(S(=O)(=O)c2ccccc2)C/C1=C\c1ccc(Cl)cc1Cl | -24.5% (active)
